# Activity calls are given as the source filed them. Rule for the calls: active = hit-call score of the fitted dose curve at least 0.9, where 1 is the maximum; inactive = score below 0.9.
# Read-out: TIMP metallopeptidase inhibitor 2 (TIMP2), TIMP2 (gene 7077)
# Experiment: BSK_KF3CT_TIMP2: BioMAP Diversity Plus: KF3CT Assay for TIMP metallopeptidase inhibitor 2 (TIMP2) Biomarker Activity (AID 2283071)
# Conditions: primary human keratinocytes with fibroblasts; actives raise or lower the signal
# Experimental: BSK_KF3CT is a cell-based, multiplexed-readout assay that uses keratinocytes and foreskin fibroblasts, a human skin primary cell co-culture, with measurements taken at 24 hours after chemical dosing in a 96-well plate.BSK_KF3CT_TIMP2 is an assay component measured in the BSK_KF3CT assay. It measures TIMP-2 antibody related to regulation of gene expression using ELISA technology.Data from the assay component BSK_KF3CT_TIMP2 was analyzed into 1 assay endpoint. This assay endpoint, BSK_KF3CT_TIMP2, was analyzed with bidirectional fitting relative to DMSO as the negative control and baseline of activity. Using a type of binding reporter, gain or loss-of-signal activity can be used to understand changes in the signaling as they relate to the gene TIMP2. Furthermore, this assay endpoint can be referred to as a primary readout, because this assay has produced multiple assay endpoints where this one serves a signaling function. To generalize the intended target to other relatable targets, this assay endpoint is annotated to the protease inhibitor intended target family, where the subfamily is metalloproteinase inhibitor.
# The levels of cell surface (or secreted, indicated by the prefix "s") biomarker endpoints were measured by ELISA. Overt cytotoxicity to cells in confluent adherent cultures (all systems other than the BT system) was assessed by measuring total protein levels using sulforhodamine B (SRB) staining in parallel cultures at the time of biomarker measurements, indicated as SRB endpoints. For proliferation assays for adherent cell types, individual cell types are cultured at sub-confluence and relative cell numbers quantified by SRB staining at time points optimized for each system (48 h: 3C and CASM3C systems; 72 h: BT and HDF3CGF systems; 96 h: SAg system). SRB was performed by staining cells with 0.1% SRB after fixation with 10% TCA and reading wells at 560 nm.Viability and proliferation of PBMC (T cells) was quantified by Alamar Blue reduction for the SAg and BT systems. For PBMC viability (referred to as PBMC Cytotoxicity within the assay endpoint names), cells were plated (75,000/well in a 96-well plate) and then chemical samples added for 1 h before addition of activators, SEB and TSST-1 (20 ng/mL final concentration each). Cells were incubated for 90 h. Then, Alamar Blue (20 uL/well) (Invitrogen, Cat DAL1100) was added for 6 h, and the plates were read with a fluorescence microplate reader at 546/580 nm (excitation/emission). For PBMC proliferation, cells were plated and activated as above but incubated for only 16 h prior to addition of Alamar Blue. Plates were read after 6 h.
SMILES,outcome,AC50
C=C[Si](OCC)(OCC)OCC,inactive,–
c1ccc2c(c1)c1cccc3ccc4cccc2c4c31,inactive,–
O=[N+]([O-])c1cc(C(F)(F)F)ccc1Cl,inactive,–
CC(=O)Nc1ccccc1O,inactive,–
CC1CCC(C(C)CS)CC1S (stereo not given),–,5.83 µM (active)
Nc1cc([N+](=O)[O-])ccc1O,inactive,–
OC[C@H]1O[C@H](O[C@]2(CCl)O[C@H](CCl)[C@@H](O)[C@@H]2O)[C@H](O)[C@@H](O)[C@H]1Cl,inactive,–
NCCNCCN,inactive,–
CC(=O)OCCC(C)CC(C)(C)C (stereo not given),inactive,–
N#Cc1ccc(CC(=NNC(=O)Nc2ccc(OC(F)(F)F)cc2)c2cccc(C(F)(F)F)c2)cc1,–,2.21 µM (active)
C#C[C@]1(O)CC[C@H]2[C@@H]3CCC4=Cc5oncc5C[C@]4(C)[C@H]3CC[C@@]21C,–,3.28 µM (active)
c1ccc2sc(SN(C3CCCCC3)C3CCCCC3)nc2c1,inactive,–
Cc1cc(C2(c3cc(C)c(O)cc3C)OS(=O)(=O)c3ccccc32)c(C)cc1O,inactive,–
CC(C)c1ccc(C(C)C)cc1,–,31.8 µM (active)
CCCCC(CC)COC(=O)/C=C\C(=O)OCC(CC)CCCC (stereo not given),inactive,–
Cc1ccc(O)c(C(C)(C)C)c1,–,24.9 µM (active)
O=C(O)c1cn(C2CC2)c2cc(N3CCNCC3)c(F)cc2c1=O,inactive,–
Nc1cc([N+](=O)[O-])ccc1Cl,inactive,–
CC(=O)/C=C/C1=C(C)CCCC1(C)C,inactive,–
CN(CCOc1ccc(CC2SC(=O)NC2=O)cc1)c1ccccn1 (stereo not given),inactive,–

SMILES,outcome,AC50
CC(=O)[C@H]1CC[C@H]2[C@@H]3CC=C4C[C@@H](O)CC[C@]4(C)[C@H]3CC[C@]12C,inactive,–
CCC(=O)OCc1ccccc1,inactive,–
O=C=NC1CCC(CC2CCC(N=C=O)CC2)CC1 (stereo not given),inactive,–
Cc1ccc(Nc2ccc(O)c3c2C(=O)c2ccccc2C3=O)cc1,inactive,–
O=C1OC2(c3cc(Br)c(O)c(Br)c3Oc3c2cc(Br)c(O)c3Br)c2c(Cl)c(Cl)c(Cl)c(Cl)c21,–,1.6 µM (active)
CC1COc2ccccc2N1C(=O)C(Cl)Cl (stereo not given),inactive,–
CC[Si](OC(C)=O)(OC(C)=O)OC(C)=O,inactive,–
CCCCCCCCC=O,inactive,–
CCc1c(C)cc(N)c(CC)c1N,inactive,–
BrC1CCC(Br)C(Br)CCC(Br)C(Br)CCC1Br (stereo not given),–,1.53 µM (active)
O=C(O)c1cn(-c2ccc(F)cc2)c2cc(N3CCNCC3)c(F)cc2c1=O,inactive,–
CCCCC(CC)COCCC#N (stereo not given),inactive,–
O=C(O)c1ccc([N+](=O)[O-])cc1,inactive,–
CCCCCCCCCC=O,inactive,–
CC(C)(COC(=O)c1ccccc1)COC(=O)c1ccccc1,inactive,–
C=C(C)C(=O)O[C@H]1C[C@@H]2CC[C@@]1(C)C2(C)C,–,10.2 µM (active)
O=P(c1ccccc1)(c1ccccc1)c1ccccc1,inactive,–
CCn1c2ccccc2c2cc(N)ccc21,–,1.49 µM (active)
CC(=O)O[C@]1(C(C)=O)CC[C@H]2[C@@H]3C[C@H](C)C4=CC(=O)CC[C@]4(C)[C@H]3CC[C@@]21C,inactive,–
O=C1CCCCCCCCCCCCCCO1,–,20 µM (active)

# Source: PubChem BioAssay (EPA / NIEHS)
